# Screening results (PubChem BioAssay)
# Tau FP inhib = tau fibrillization inhibition (FP). 280,000 compounds, 0.39% hits. K18 P301L tau heparin fibrillization, Alexa594 FP, 6 h. P10636. AID 1468. Potency, µM (titrated, usually from 57.7 µM), inactives show top-dose activity, negative = inhibition, most hits filed as inhibitors; further: potency means the concentration at half of the fitted maximal effect; nearly all actives have a fitted effect of over 55% in size
# Target sequence (P10636 561-689 P618L limits assumed): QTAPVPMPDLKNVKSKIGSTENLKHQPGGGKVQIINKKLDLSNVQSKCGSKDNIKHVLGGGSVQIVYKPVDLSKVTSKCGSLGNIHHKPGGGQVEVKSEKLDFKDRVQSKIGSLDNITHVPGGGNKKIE
#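 Human tau K18 […] P301L fragment, 15 uM unlabeled plus 0.24 uM Alexa 594-labeled tau (final), with compound and 20 uM heparin in 100 mM sodium acetate pH 7; 6 hr at 37 C, then Alexa 594 FP read.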
# Tau fluor cs = counter-screen for tau fibril formation inhibitors. tau K18 P301L Alexa594 fluorescence, heparin fibrillization. AID 1463. 280,000 compounds, 0.93% hits. Potency, µM (highest dose often 57.7 µM), inactives show at the top dose activity change, negative = decrease; further: potency means the concentration at half of the fitted maximal effect; nearly all actives have a fitted effect of over 55% in size
#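 Human tau K18 P301L (15 uM unlabeled, 0.24 uM Alexa 594-labeled) in 100 mM sodium acetate pH 7 with 20 uM heparin, 6 hr at 37 C. ThT 30 uM added, 1 hr ambient; Alexa 594 FP and total fluorescence read at 555/632 nm.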
# PNC inhibitor = inhibitors of perinucleolar compartment assembly; PC3M PTB-GFP, PNC prevalence imaging, 16 h; hits give low values; activity change (PNC), negative = inhibition, % at 10 µM; 140,000 compounds, 3.1% hits;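 active means readout at or below -70, meaning at least 70% loss of cells showing the perinucleolar compartment, a nuclear body marking cancer cells; inconclusive means readout between -30 and a set limit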;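 further: plate controls were DMSO wells for no effect and camptothecin positive control wells for full effect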
#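 Compounds are pinned in duplicate onto adhered PC3M cells stably expressing GFP-tagged PTB and incubated 16 h at 37 C. Cells are then fixed, nuclei stained with Hoechst, and PNC-positive cells counted.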
# TRb SRC2 PPI = inhibitors of human thyroid hormone receptor beta-SRC2 interaction; 280,000 compounds, 0.065% hits; TRbeta-SRC2 peptide binding, fluorescence polarization; receptor liganded with 1 µM T3; Potency, µM (top dose mostly 106 µM), without a hit: at the highest dose activity change, negative = inhibition, hits mostly inhibitors; AID 1469; P10828;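 further: potency means the concentration at half of the fitted maximal effect; plate controls were bound peptide for no effect and peptide without receptor for full effect; nearly all actives have a fitted effect of over 50% in size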
#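 Polarization signal, normalized between peptide-alone and full complex controls, measured compound effects on T3-liganded human TRb LBD (0.6 uM) binding 20 nM Texas Red SRC2 peptide after 5 hr.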
# TR SRC2 fluor cs = alters Texas Red total fluorescence, flagging assay interference; Potency, µM (top dose mostly 106 µM), without a hit: top-dose fluorescence change, negative = quenching; 280,000 compounds, 0.29% hits; TRb/SRC2 Texas Red total fluorescence interference; active means well fitted curve in either direction with a large enough effect; inconclusive means small, poorly fitted or top-dose-only effect; further: potency means the concentration at half of the fitted maximal effect
#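 Human TRβ ligand-binding domain (0.6 uM) and Texas Red SRC2 peptide (20 nM) in Tris buffer with 1 uM T3 and 5% DMSO were incubated with pinned compound for 5 hr at ambient temperature. Total fluorescence was computed as S + 2P (555/632 nm).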
# Tau ThT inhib = inhibitors of human tau fibril formation, thioflavin T binding. Potency, µM (highest dose often 57.4 µM), inactives show at the top dose activity, negative = inhibition, usual class: inhibitors. 270,000 compounds, 2.1% hits. recombinant tau K18 P301L, heparin-induced fibrillization, ThT fluorescence. AID 1460. P10636; further: potency means the concentration at half of the fitted maximal effect; nearly all actives have a fitted effect of over 55% in size
#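 Using a mix of unlabeled (15 uM) and Alexa 594-labeled (0.24 uM) tau K18 P301L, heparin-triggered fibrillization over 6 hr at 37 C was scored by ThT fluorescence.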
# * marks the source's active call; other numbers are inactive results; ? = inconclusive; · = not tested or not shown; [ ] = remark or other dose. An excerpt weighted towards active compounds, which were near 4.6% of everything screened. Unless noted, the call rests on the fitted dose curve; in most records, active means well fitted curve in the direction sought with a large enough effect; inconclusive means small, poorly fitted or top-dose-only effect, or another doubt; inactive means no such curve, though single readings can be large; an effect the other way counts as inactive or inconclusive. Unless noted, on the % scale 0 is the no-effect control and ±100 the full control effect.
SMILES,Tau FP inhib,Tau fluor cs,PNC inhibitor,TRb SRC2 PPI,TR SRC2 fluor cs,Tau ThT inhib
C[C@@H]1C(c2ccc(F)cc2)=NN(c2ccccc2)[C@H]1C(=O)N1CCOC1=O,-6%[81.3 µM],?,·,6%,-11%,-17%[81.4 µM]
CC1(C)C(=O)Nc2ccccc2N1C(=O)CSc1nc(-c2ccccc2)cs1,1%,5%,0,-8%[53 µM],32µM*[quencher],6%
CC[C@H]1C(c2cccc(Cl)c2)=NN(c2ccccc2)[C@@H]1CO,11%[81.3 µM],14µM*[quencher],·,10%,6%,?
CCOc1ccc(Cn2c(O)cc(=O)[nH]c2=O)cc1,?,-22%,1,-22%,-4%,16µM*
Cc1ccc(C2=NN=C(NC(=O)CSc3nc(C)cc(C)n3)SC2)cc1,?,-18%,-12,-7%,3%,13µM*
CC(C)N1CC=C2C(C#N)=C(N)C(C#N)(C#N)[C@H](c3ccoc3)[C@H]2C1,?,-25%,115,-29%,11%,20µM*
CN(N=Nc1cccc([N+](=O)[O-])c1)c1cccc([N+](=O)[O-])c1,-3%,?,·,1%,-2%,-13%
N=C(N)SCc1nc2ccccc2c(=O)n1-c1ccccc1,-1%,-3%,36,2%,9%,?
CC(=O)c1ccc(-n2cc(-c3ccc(C(C)(C)C)cc3)[n+]3c2SCCC3)cc1,-8%,1%,·,-7%,0%,-3%
NCCn1c(-c2ccccc2)cc(C(=O)O)c1-c1ccccc1F,-3%,-7%,-81*,0%,-1%,-6%
c1ccc(Nc2cccc(Nc3ccccc3)n2)cc1,3%,13µM*[quencher],0,4%,2%,14µM*
COc1cccc2c(=S)c(CCC(C)=O)c(C)[nH]c12,3%,3%,12,-17%[53 µM],2.8µM*[quencher],8%
O=c1[nH][nH]c(-c2ccccc2O)c1C(C[N+](=O)[O-])c1ccc(Br)cc1 (stereo not given),7%,?,-2,-2%,4%,?
Cn1c(SCC(=O)Nc2ccc3cn[nH]c3c2)nnc1-c1cnccn1,-1%,-6%,-100*,-17%,-2%,?
CCOC(=O)c1cnc(SC)nc1N1CCCC1,5%,-2%,·,4%,-2%,-3%
S=C1SCN(Cc2ccco2)CN1Cc1ccco1,-11%,-20%,·,-5%,1%,?
Cc1cccc(N=C2NC(=O)/C(=C/c3cccn3C)S2)c1,5%,-29%,·,0%,-2%,7.9µM*
CCOC(=O)/C(C#N)=C1/C=CN(Cc2ccccc2)C=N1,2%,1%,?,1%,-2%,1%
Cn1cccc1Cc1nnc(SCC(=O)NCc2ccco2)n1CCc1ccccc1,-5%,0%,?,-7%,0%,?
CCN(CC(=O)NCCc1ccc(S(N)(=O)=O)cc1)Cc1nc2ccccc2c(=O)[nH]1,4%,3%,-21,5%,0%,0%
Oc1c(N=Nc2ccccn2)ccc2ccccc12,?,?,86,-2%,-10%,4.5µM*
O=C(CSc1nc2ccccc2n1-c1ccccc1)Nc1ncc(Cl)cc1Cl,5%,-19%,-107*,14%,0%,?
COc1ccc(CCNC(=O)CN(C)S(=O)(=O)c2cccs2)cc1OC,4%,-2%,23,-3%,-1%,-9%
COc1ccc(CCNC(=O)c2cccc(-n3c(C)nc4cccnc43)c2)cc1OC,0%,-1%,·,7%,1%,3%
COc1ccc(Oc2c(-c3ccc(O)cc3O)n[nH]c2C)cc1,12%,?,-30,12%,0%,-3%
O=C(Nc1ccccc1)c1ccc(-c2ccccc2Cl)o1,?,?,-92*,8%,0%,-19%
